GPR7 antagonist: human neuropeptides B/W receptor 1 antagonism; P48145; GPR7-expressing cells, fluorescence antagonist assay; inhibition, % at 4.4 µM; hit rate 1.1% among 290,000; AID 1861; in the data active = inhibition above about 16%, passing the limit was not always enough;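 also: cells stimulated with the agonist NPW; 0% = agonist with vehicle and 100% = vehicle without agonist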
Target sequence (P48145 whole entry, looked up): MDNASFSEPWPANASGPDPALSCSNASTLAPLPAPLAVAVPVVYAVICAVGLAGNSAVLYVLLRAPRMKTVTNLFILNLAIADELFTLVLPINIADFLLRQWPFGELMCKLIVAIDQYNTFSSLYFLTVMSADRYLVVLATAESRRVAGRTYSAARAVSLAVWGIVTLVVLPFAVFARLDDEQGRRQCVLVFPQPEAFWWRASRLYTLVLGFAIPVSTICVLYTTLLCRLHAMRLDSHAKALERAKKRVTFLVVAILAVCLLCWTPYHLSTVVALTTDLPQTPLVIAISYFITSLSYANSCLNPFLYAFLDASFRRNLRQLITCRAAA
FID counter: fluorescent intercalator displacement, NS3 helicase counter-screen. inhibition, % at 7.9 µM. AID 1845. hit rate 0.17% among 290,000. DNA fluorescent intercalator displacement, fluorescence; in the data active = inhibition above about 37%;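 also: 0% = vehicle and 100% = reference compound; higher means more ethidium bromide displaced from hairpin DNA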
Ba/F3 V617F tox: reduce viability of Ba/F3 cells dependent on JAK2V617F. Ba/F3 EpoR-JAK2V617F viability, ATP luminescence. inhibition, % at 5.6 µM. hit rate 1.1% among 220,000. AID 1446;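 active = inhibition above the campaign mean plus 3 SD over all tested compounds, cut at about 24% in these data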;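 also: cytokine-independent growth of Ba/F3 cells driven by EpoR plus mutant JAK2; 0% = DMSO-treated cells and 100% = JAK inhibitor I control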
BaF3 parental: reduces parental Ba/F3 cell viability, JAK2V617F counter-screen. inhibition, % at 5.6 µM. hit rate 1.1% among 220,000. CellTiter-Glo ATP luminescence;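 active = inhibition above a per-campaign cutoff, the mean inhibition of all tested compounds plus 3 SD, cut at about 27% in these data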;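 also: 0% = DMSO wells and 100% = JAK Inhibitor I control wells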
KLF5 inhibitor: kruppel-like factor 5 inhibition; DLD-1 KLF5 promoter-luciferase reporter, luminescence; inhibition, % at 5 µM; hit rate 0.23% among 290,000;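 active = inhibition above a per-plate limit of that plate's mean compound inhibition plus 3 SD, cut at about 60% in these data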;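 also: 0% = DMSO wells and 100% = LY294002 at 200 µM; higher means less KLF5 promoter-driven luciferase light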
IEC-6 cytotox: counter-screen for KLF5 inhibitors: cytotoxicity in IEC-6 cells; inhibition, % at 5 µM; hit rate 0.78% among 290,000; IEC-6 cytotoxicity, luminescence viability; in the data active = inhibition above about 22%;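 also: 0% = plate median of test compound wells and 100% = cytotoxic reference compound wells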
* = called active by the depositor; x = no result given; ! = repeats disagree. Most compounds without a hit are left out; they make up all but 2.6% or so of the library.

SMILES	GPR7 antagonist	FID counter	Ba/F3 V617F tox	BaF3 parental	KLF5 inhibitor	IEC-6 cytotox
O=C(NCc1ccccn1)c1ccc(Cl)c(S(=O)(=O)N2CCCCC2)c1	-13	-17	2	2	-22	-4
COc1ccc(NS(=O)(=O)c2cccc(NC(=O)c3ccc(S(=O)(=O)N4CCCCCC4)cc3)c2)cc1	8	-13	42*	44*	-19	11
COc1cc(C(=O)N/N=C(\C)c2ccc3c(c2)OCO3)cc(OC)c1OC	6	-14	73*	72*	31	89*
CCOC(=O)C1CCN(C(=O)c2ccc(NS(=O)(=O)c3ccc(F)cc3C)cc2)CC1	-10	-31	3	8	-16	-4
Cc1nc2c(-c3ccccc3)c(C)[nH]n2c(=O)c1Cc1ccccc1	0	-13	-4	2	-5	4
Cc1cc(C(=O)N/N=C/c2c(C)[nH]n(-c3ccccc3)c2=O)n[nH]1	-6	-7	x	x	-37	1
CCC(C)(C(=O)NC1CCCC1)N(Cc1ccco1)C(=O)c1ccccn1 (configuration not stated)	17	-13	1	3	-24	3
COc1cc(OC)cc(C(=O)NCc2ccc3c(c2)cc(C)n3C)c1	2	-16	4	8	-21	6
Cc1c(N)cc[n+](CC(=O)c2ccccc2)c1C	5	-2	81*	63*	-2	0
NC(=O)C1CCN(c2c([N+](=O)[O-])cc(C(F)(F)F)cc2[N+](=O)[O-])CC1	-5	-4	-1	3	3	3
Cc1ccccc1-c1nnn(Cc2ccc(F)cc2Cl)n1	-4	-18	x	x	-37	-5
CCN(CC)S(=O)(=O)c1cccc(-c2n[nH]c(=S)n2/N=C/c2ccc(Br)cc2)c1	-4	-9	2	94*	-10	-3
CCOC(=O)c1cnc2c(C)c(Cl)ccc2c1NCCCN1CCOCC1	1	54*	x	x	-23	3
CCOc1ccccc1OCC(=O)Nc1ccc(N2CCCCC2)cc1	17*	-19	0	4	-5	6
CCOCCCNC(=O)C(c1ccccc1)N(Cc1cccs1)C(=O)CNC(C)=O (configuration not stated)	-8	-17	-1	1	-15	-2
CC[N+](CC)(CC#Cc1ccccc1)CC#Cc1ccccc1	-3	5	89*	67*	-19	3
CC(C)c1cc(C(=O)Nc2cc(Cl)ccc2O)no1	18	2	16	37*	-94	1
CCOc1ccc(S(=O)(=O)NCc2ccncc2)cc1	21*	0	65*	61*	-28	20
FC(F)Sc1ccc(-n2cc(-c3ccc(Cl)cc3)[n+]3c2CCC3)cc1	-5	7	25*	36*	6	2
O=C(O)c1cccc(NC(=O)c2ccc(CN3C(=O)c4ccccc4C3=O)cc2)c1	-7	-36	x	x	-18	4
Cc1sc2ncnc(Nc3ccccc3)c2c1C	-12	-7	2	7	-20	8
CCN1CCCC1CNC(=O)C(=O)NCCc1ccc(OC)c(OC)c1 (configuration not stated)	0	7	-4	0	4	5
O=C(Nc1ccc2c(c1)nc1n2CCN(C2CCCCC2)C1)NC1CCCCC1	-2	-12	7	30*	-22	1
Nc1ccc2oc(-c3cc(Br)ccc3Cl)nc2c1	-16	-7	33*	38*	-18	6
CC1C=CCC2C(=O)N(c3ccc(OC(=O)c4ccco4)cc3)C(=O)C12 (configuration not stated)	19*	-21	5	5	1	-1
CC1=C(C(=O)OCCOC(C)C)C(c2cc3c(cc2Br)OCO3)C2=C(CCCC2=O)N1 (configuration not stated)	-13	-26	-1	5	-2	-1
CCSc1nnc(NC(=O)c2ccc3c(c2)OCO3)s1	2	-1	-1	93*	-80	-5
CC1COC(=O)C(NNc2ccc(Cl)c(Cl)c2)=N1 (configuration not stated)	19*	0	2	8	13	10
O=C(N/N=C/c1ccc(O)c(O)c1)c1ccc(CSc2cccc3cccnc23)cc1	7	-12	62*	27*	-36	5

Screens (PubChem)
